In PubChem BioAssay AID463205 (Broad Institute, 2010):
Hit rate of the full screen: of about 2,400 compounds, about 20 (0.8%) were called active. The sample as a whole holds a higher share of actives than the screen did. Values without a mark were called inactive.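 The calls were made as follows: active = AC50 no more than ten times the highest tested concentration, or full inhibition at every dose giving a flat fit (cut at about 30 µM in these data); inconclusive = flat fit with activity between 30% and 70%, or poor-quality invalid fit; inactive = AC50 more than ten times the top tested dose.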

assay: inhibitors of ADP-Glo detection reagents, dose response, artefact control for GSK-3a inhibitor project, biochemical, luminescence, cell-free, homogeneous (AID 463205); settings: 5 uM ADP;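 also: kinase-free counter-screen against the ADP-Glo detection reagents only; potency is for inhibitors that reduce the luminescence signal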

| SMILES | AC50 |
| --- | --- |
| Cc1ccc(NC(=O)CSc2nnc(-c3ccncc3)o2)cc1 | > 30 µM |
| COc1ccc(/C=C2\Oc3cc(OCC(=O)N4CC(O)C[C@H]4C(=O)O)ccc3C2=O)c(OC)c1OC (stereo not given in full) | > 30 µM |
| CCOC(=O)c1cnc2c(C)cc(Cl)cc2c1N1CCN(C)CC1 | > 30 µM |
| Cc1nc2sc3c(c2c(=O)o1)CC(C)(C)OC3 | > 30 µM |
| CCN(C(=O)C1CCCN1S(=O)(=O)c1cccc2nsnc12)c1ccccc1 (stereo not given) | > 30 µM |
| CNc1ccc(/C=C/C(=O)c2ccc3c(c2)OCCO3)cc1[N+](=O)[O-] | > 30 µM |
| CCOC(=O)c1cnn(C)c1NC(=O)c1ccc(Cl)cc1Cl | > 30 µM |
| Cc1cc(NC(=O)CCSc2nc(-c3ccco3)cc(C(F)(F)F)n2)n(-c2ccccc2)n1 | > 30 µM |
| CCCCOC(=O)Nc1nnc(COc2ccccc2)s1 | > 30 µM |
| O=c1cc(-c2ccsc2)oc2ccccc12 | > 30 µM |
| C=CC(=O)Nc1sc2c(c1C(N)=O)CCCC2 | > 30 µM |
| Cc1cccc(/C(N)=N/OC(=O)c2ccc3c(c2)OCO3)c1 | 27.3 µM (active) |
| CC(=O)Nc1cccc(-c2csc(Nc3ccc(C)cn3)n2)c1 | > 30 µM |
| COc1ccc(O)c(-c2nc(N)nc(N)n2)c1 | > 30 µM |
| CCc1c(C)c(C#N)c2nc3ccccc3n2c1NC | > 30 µM |
| COc1ccc(-c2cn3cccnc3n2)cc1NC(=O)C(C)C | > 30 µM |
| COc1ccc(-c2cc(C(=O)N3CCN(c4ccccc4)CC3)no2)cc1OC | > 30 µM |
| O=C(COC(=O)c1cccc(S(=O)(=O)N2CCOCC2)c1)Nc1ncc(Cl)cc1Cl | > 30 µM |
| COc1ccc(C(=O)O/N=C(\N)c2ccccn2)c(OC)c1 | > 30 µM |
| Nc1nonc1-n1nnc(C(=O)N/N=C/c2ccccc2Cl)c1-c1ccccc1 | > 30 µM |
| Clc1cccc(/C=N/Nc2ncnc3ccccc23)c1 | > 30 µM |
| Nc1nc(-c2ccccc2)nc(-c2ccccc2O)n1 | > 30 µM |
| C=CCSc1ncnc2c1oc1nc3c(cc12)COC(C)(C)C3 | > 30 µM |
| CC(C)c1c(C(=O)N/N=C/c2ccncc2)nnn1-c1nonc1N | > 30 µM |

| SMILES | AC50 |
| --- | --- |
| COc1ccccc1OCC(=O)Nc1sc2c(c1C(N)=O)CCC2 | > 30 µM |
| CC(=O)Nc1sc2c(c1C(N)=O)CCCC2 | > 30 µM |
| Cc1ccc(S(=O)(=O)N2CCN(CC(=O)N/N=C\c3ccccn3)CC2)cc1 | > 30 µM |
| CC(C)=CC(=O)NCc1c(Cl)cccc1-n1cccc1 | > 30 µM |
| N#CC1=C2SCN(Cc3ccco3)CN2C(=O)CC1c1c(F)cccc1Cl (stereo not given) | > 30 µM |
| COc1ccc2cc(C(=O)NCc3ccco3)c(=O)oc2c1 | > 30 µM |
| CCn1c2ccc(F)cc2c2nc3ccccc3nc21 | > 30 µM |
| CC(C)(C)NC(=O)/C(=C\c1ccccc1F)NC(=O)c1ccc([N+](=O)[O-])cc1 | > 30 µM |
| Nc1c(S(=O)(=O)c2ccccc2)nnn1-c1ccccc1 | > 30 µM |
| Cc1cccc2c(N=Nc3ccccc3)c(O)[nH]c12 | > 30 µM |
| COc1cccc(NC(=O)[C@@H]2CCCN2S(=O)(=O)c2cccc3cccnc23)c1 | > 30 µM |
| CCc1cc(C(=O)c2ccc(OC)cc2)c(NC(=O)COCC(=O)O)s1 | > 30 µM |
| CN(C)Cc1c(C(=O)N/N=C/C2CC=CCC2)nnn1-c1nonc1N (stereo not given) | > 30 µM |
| Nc1nc2n(n1)C(c1ccc(F)cc1)CC(c1ccc(F)cc1)N2 (stereo not given) | > 30 µM |
| CC(=O)N1CCN(c2ccccc2NC(=O)c2ccc(-c3cccc([N+](=O)[O-])c3)o2)CC1 | > 30 µM |
| O=C(c1ccco1)N(Cc1cccc([N+](=O)[O-])c1)c1ccc(Br)cc1 | > 30 µM |
| CN(C)C(=O)c1ccc(NC(=O)c2cc(-n3cnnc3)ccc2Cl)cc1 | > 30 µM |
| Oc1ccc(-c2csc(Nc3ccccn3)n2)c(O)c1 | > 30 µM |
| O=C(O)COc1c(Cl)cc(/C=C2/NC(=O)NC2=O)cc1Br | > 30 µM |
| Cc1nc2cc(-c3ccccc3)ccc2o1 | > 30 µM |
| O=C(NC1(C(F)(F)F)NC(=O)N(Cc2cccnc2)C1=O)c1ccncc1 (stereo not given) | > 30 µM |
| CCn1c2ccccc2c2nnc(SCC(N)=O)nc21 | > 30 µM |
| COc1ccc(NC(=O)CN(C)C2CCCCC2)c([N+](=O)[O-])c1 | > 30 µM |
| O=C1c2cnc3nc(SCc4ccccc4)nn3c2CC2c3ccccc3CCN12 (stereo not given) | > 30 µM |

| SMILES | AC50 |
| --- | --- |
| COc1ccc(/C=C/c2nc(N)nc(-c3ccccc3O)n2)cc1 | > 30 µM |
| COc1ccccc1N1CCN(C(=O)c2cc(-c3ccccc3)on2)CC1 | > 30 µM |
| COc1ccc(NC(=O)CSc2nnc(-c3cccc(O)c3)o2)cc1 | > 30 µM |
| COc1ccc(/C=C/c2nc3ccccc3n2C)cc1 | 14.3 µM (active) |
| O=C(c1ccc(Cn2cnnn2)cc1)N1CCCC(Nc2ccc(F)cc2)C1 (stereo not given) | > 30 µM |
| O=C(N/N=C/c1cccnc1)c1cc2c(ccc3ccccc32)o1 | > 30 µM |
| CCn1c(C)nc2cc(-c3nc4n(n3)Cc3ccccc3-4)ccc21 | 24.3 µM (active) |
| CC1(C)Cc2cccc(C(=O)NCc3ccco3)c2O1 | > 30 µM |
| COc1ccc(C2C3(C#N)C(N)=NC(OC)(OC)C23C#N)cc1 (stereo not given) | > 30 µM |
| COc1cc(OC)cc(C(=O)O/N=C(\N)c2ccccn2)c1 | > 30 µM |
| CC(C)CC(=O)NC(=S)Nc1sc2c(c1C(N)=O)CCC2 | > 30 µM |
| O=C(COC(=O)c1cccs1)Nc1ccc(Cl)cn1 | > 30 µM |
| CNC(=O)c1ccc(NC(=O)C2CCN(c3ncnc4sc(C)c(C)c34)CC2)cc1 | > 30 µM |
| O=C(c1ccc2c3n(nc2c1)-c1ccc(Cl)cc1CO3)N1CCOCC1 | > 30 µM |
| C/C(=N\NC(=O)c1nnn(-c2nonc2N)c1-c1ccccc1)c1cccnc1 | > 30 µM |
| O=C(CCN1CCOCC1)Nc1cccc(Br)c1 | > 30 µM |
| O=C(Nc1ccccc1C(=O)N1CCOCC1)c1cccnc1 | > 30 µM |
| CCNc1nc(NCC)nc(C(=O)OCCO)n1 | > 30 µM |
| CCCc1[nH]nc2c1C(c1ccc(O)c(OC)c1)C(C#N)=C(N)O2 (stereo not given) | > 30 µM |
| O=C(c1ccccc1)c1cnc(Nc2ccccc2Cl)s1 | > 30 µM |
| CCN1CCN(c2nc(Nc3cccc(OC)c3)nc(N)c2[N+](=O)[O-])CC1 | > 30 µM |
| O=C(CSc1ccccn1)Nc1nc2ccc(Br)cc2s1 | > 30 µM |
| CN(C)c1ccc(Nc2nc(N)c3ccccc3n2)cc1 | 22.8 µM (active) |
| COc1ccccc1/C=N/NC(=O)c1nnn(-c2nonc2N)c1-c1cccs1 | > 30 µM |

| SMILES | AC50 |
| --- | --- |
| O=[N+]([O-])c1cc(S(=O)(=O)N2CCCCC2)ccc1NCCCN1CCOCC1 | > 30 µM |
| Cn1c(N=Nc2ccccc2)nc2ccccc21 | 27.9 µM (active) |
| COc1cc(C2c3sc(=O)[nH]c3SC3C4CCC(C4)C23)ccc1O (stereo not given) | > 30 µM |
| N#Cc1sc2nc3c(c(-c4ccco4)c2c1N)CCCC3 | > 30 µM |
| CC(OC(=O)Cc1c[nH]c2ccccc12)C(=O)c1ccccc1 (stereo not given) | > 30 µM |
| Fc1ccc(Nc2ncnc3ccccc23)cc1 | > 30 µM |
| O=C(c1ccc2c3n(nc2c1)-c1ccccc1CO3)N1CCOCC1 | 22.5 µM (active) |
| O=C(COC(=O)c1ccc(F)cc1F)Nc1ccc(Cl)cn1 | > 30 µM |
| NCCNc1ccc([N+](=O)[O-])c(NC2CC2)c1 | > 30 µM |
| O=S(=O)(c1cccc(NC(=S)NCc2ccco2)c1)N1CCOCC1 | > 30 µM |
| Cc1nc2ncnn2c(C)c1Cc1c(Cl)cccc1Cl | > 30 µM |
| NC(=O)c1ccc(NC(=O)CSc2nnc(-c3ccc4c(c3)OCO4)o2)cc1 | > 30 µM |
| O=C(CNC(=O)c1ccccc1)N/N=C/C=C/c1ccccc1 | > 30 µM |
| Nc1nonc1-n1nnc(C(=O)N/N=C/c2ccc(Cl)cc2Cl)c1CN1CCOCC1 | > 30 µM |
| COc1ccccc1CC(=O)N1CCOCC1 | > 30 µM |
| CN(C)c1ccc(/C=N/NC(=O)c2ccccc2Cl)cc1 | > 30 µM |
| CCCOc1ccccc1NC(=O)Nc1ccccc1Cl | > 30 µM |
| Fc1ccc(-c2nc3n(n2)Cc2ccccc2-3)cc1 | > 30 µM |
| CCOC(=O)c1c(NC(=O)CN2C(=O)NC3(CCCCC3C)C2=O)sc(C)c1CC (stereo not given) | > 30 µM |
| Cc1ccc(OCC(=O)N2CCN(c3nnc(-c4ccccc4)c4ccccc34)CC2)cc1 | > 30 µM |
| Cc1cccc(C)c1OCC(O)CNC(C)c1ccccc1 (stereo not given) | > 30 µM |
| CS(=O)(=O)Nc1ccc(-c2cc(/C=C3\SC(N)=NC3=O)c[nH]c2=O)cc1 | > 30 µM |
| NC(=O)c1ccsc1NC(=O)C1CC1 | > 30 µM |
